BAZ2B inh: blocks human BAZ2B | Q9UIF8 | AlphaScreen BAZ2B-H3K14Ac peptide displacement | Potency, µM (series often up to 114 µM), for inactives: at the top dose activity change, negative = inhibition, most hits filed as inhibitors | 360,000 tested, 4.4% active; also: potency is read from the fitted curve at half-maximal effect; % is scaled to controls: 0 for no effect and ±100 for the full control effect; nearly all actives have a fitted effect of over 60% in size
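Inhibition is scored as reduced AlphaScreen emission. The BAZ2B/b-H3(5-23)K14Ac complex (50 nM each) in PBS pH 7.4, 0.01% Tween-20 meets compound (up to 110 uM) for 30 min at RT before bead addition.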
JMJD2A Tudor inh: JMJD2A Tudor domain (human) inhibition | AlphaScreen JMJD2A-Tudor / H3K4me3 peptide binding | Potency, µM (series often up to 114 µM), for the others: top-dose activity change, negative = inhibition, actives largely listed as inhibitors | 390,000 tested, 4.4% active | AID 504339; also: potency is read from the fitted curve at half-maximal effect; % is scaled to controls: 0 for no effect and ±100 for the full control effect; nearly all actives have a fitted effect of over 50% in size
PI5P4Ka inh: inhibitors of human PI5P4K alpha; P48426; PI5P4Kalpha enzyme, ADP-Glo luminescence, 60 min; stronger effect = lower value; max response, %; 330,000 tested, 1.2% active; active = max response of -50% or lower; inconclusive = between -30% and -50%; inactive = -30% or higher; also: value at the top dose of about 77 µM; % is scaled to controls: 0 for no effect and ±100 for the full control effect
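Enzyme plus substrate dispensed, test compounds pinned in, then ATP (5 microM final) added. After 60 min at RT, ADP-Glo reagent 1 for 45 min and reagent 2 for 30 min preceded luminescence imaging.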
G9a block: inhibitors of human histone lysine methyltransferase G9a; G9a H3K9 monomethylation, AlphaScreen, 2 h; Q96KQ7; Potency, µM (titrated, usually from 102 µM), for the others: at the top dose activity, negative = inhibition, most hits filed as inhibitors; 350,000 tested, 8.8% active; also: potency is read from the fitted curve at half-maximal effect; % is scaled to controls: 0 for no effect and ±100 for the full control effect; nearly all actives have a fitted effect of over 75% in size
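Chemiluminescent proximity detection of H3K9 monomethylation, read after 10 min bead incubation in the dark. Reaction: 20 nM G9a, 500 nM biotin-H3K9 peptide, 20 uM SAM cofactor, 2 h, room temperature, following 15 min enzyme-compound preincubation.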
L3MBTL1 block: blocks human L3MBTL1; Q9Y468; Potency, µM (highest dose often 57.1 µM), without a hit: top-dose activity, negative = inhibition, most hits filed as inhibitors; AID 485360; AlphaScreen L3MBTL1–H3K9me1 peptide binding; 230,000 tested, 0.66% active; also: potency is read from the fitted curve at half-maximal effect; % is scaled to controls: 0 for no effect and ±100 for the full control effect; nearly all actives have a fitted effect of over 60% in size
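Displacement of a biotinylated histone H3(1-15) peptide monomethylated at Lys9 (75 nM) from L3MBTL1 (50 nM) was measured by AlphaScreen after a 30 min room-temperature compound incubation; cefsulodin titration served as intraplate control.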
HP1b chromo inh: HP1-beta chromodomain-methylated histone interaction inhibition; Potency, µM (doses to about 114 µM), without a hit: top-dose activity change, negative = inhibition, usual class: inhibitors; P83916; AlphaScreen HP1-beta / biotin-H3K9me3 peptide binding; 390,000 tested, 0.56% active; AID 540317; also: potency is read from the fitted curve at half-maximal effect; nearly all actives have a fitted effect of over 70% in size
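Compound inhibition of the preformed complex between 50 nM HP1-beta and 50 nM biotinylated H3K9me3 peptide was read by AlphaScreen. Buffer was PBS pH 7.4 with 0.01% Tween-20. Incubations ran 30 min at room temperature, with 10 ug/mL donor/acceptor beads.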
The depositor's hits bear a star; ? = inconclusive; / = no result given; [ ] = dose if it differs, or a comment. Shown are actives, neighbours in structure and some others; about 11% of the full set was active somewhere. Unless noted, calls follow the shape of the dose curve; as a rule, active = well fitted inhibition curve with a large enough effect; inconclusive = small, poorly fitted or top-dose-only effect; inactive = no such curve, though single readings can be large or run the other way.

SMILES | BAZ2B inh | JMJD2A Tudor inh | PI5P4Ka inh | G9a block | L3MBTL1 block | HP1b chromo inh
Cc1ccc(Cc2cc(C)n[nH]c2=O)cc1 | -2% | 1% | -8 | 1% | 7% | 15%
Cc1cccc(C(=O)n2nc(C)c(S(=O)(=O)N3CCOCC3)c2C)c1 | -3% | -2% | / | ? | / | 40%[57 µM]
C(=N/N1CCN(c2ccccc2)CC1)/c1ccncc1 | -39% | ? | 0 | ? | -26% | -15%
CC1(C)C2CCC(C2)C1(C)NC(=O)CN1CCN(Cc2ccccc2)CC1 (stereo unspecified) | 28µM* | 1.4µM* | 3 | 5.6µM* | -8% | 16µM*
Cc1ccc(-c2nn(-c3ccccc3)cc2/C=N/n2c(-c3ccncc3)n[nH]c2=S)cc1 | -3% | ? | -9 | ? | -15% | 17%
CC(C)(C)C1CCc2onc(C(=O)Nc3sc4c(c3C#N)CCCC4)c2C1 (stereo unspecified) | -18% | -26% | / | 2.8µM* | / | -18%
CC1CN(c2cc(=O)n(-c3ccccc3)c(=O)[nH]2)CC(C)O1 (stereo unspecified) | 10% | 1% | 7 | 40µM* | 2% | 10%
COc1ccc(NC(=O)c2oc3ccc(S(=O)(=O)N4CCC5(CC4)OCCO5)cc3c2C)cc1Cl | 0% | -12% | / | -1%[59 µM] | / | 24%
O=C(CN1CCN(c2ccc(O)cc2)CC1)Nc1ccc2c(c1)OCCO2 | -33% | 79µM* | -24 | 7.9µM* | -7% | ?
C=CCn1c(=O)/c(=C/c2ccc(C)o2)s/c1=C(/C#N)C(=O)c1ccccc1 | 11µM* | -18% | -2 | ? | ? | ?
CN(C)CC(=O)Nc1ccc(S(N)(=O)=O)cc1 | -2% | 14µM* | 6 | 24% | / | -4%
CSCC[C@H](NC(=O)N1CCn2c1nc1ccccc12)C(=O)NCc1ccc(C)cc1 | ? | -3% | 13 | 32µM* | / | 14%
CCOc1ccc2nc(SC3CC(=O)N(c4ccc(C)cc4)C3=O)sc2c1 (stereo unspecified) | -2% | -10% | / | -8%[2.33 µM] | -14% | 44%
CCn1c(N2CCN(S(=O)(=O)c3ccccc3C(F)(F)F)CC2)nc2ccccc21 | ? | -14%[57.1 µM] | -2 | 50µM* | -2% | 9%
O=[N+]([O-])c1cccc(C=Nc2cc3c(cc2Br)OCCO3)c1 | ? | ? | 9 | 50µM* | -5% | -38%
Clc1ccc(SCCCCn2ccnc2)cc1 | 50µM* | 7.9µM* | -8 | ? | -4% | ?
CC(C)Oc1ccccc1C1CC(=O)Nc2cc3c(cc21)OCO3 (stereo unspecified) | ? | 56µM* | / | ? | -8% | -39%
Cc1ccc(NC(=O)CN(C)CC(=O)Nc2ccc(N3CCOCC3)cc2)c([N+](=O)[O-])c1 | -6% | -19% | -5 | ? | 28% | -15%
COC(=O)c1ccc(NC(=S)Nc2ccccn2)cc1 | -5% | ? | 0 | ? | 1% | 12%
N#Cc1c(/N=C/c2cccs2)sc2c1CCCCC2 | 8.9µM* | 40µM* | 0 | 14µM* | -11%[11.4 µM] | ?
O=C(Nc1cccc(C(=O)O)c1)/C(=C\c1ccc2c(c1)OCO2)NC(=O)c1ccc(Br)o1 | -15% | -25% | -12 | -42% | / | 0%
Fc1ccc(Nc2ccnc(-c3ccc4c(c3)OCO4)n2)cc1 | / | / | / | -1%[0.501 µM] | / | /
Cc1ccc2c(c1)c1c3n2CCN(C(=O)c2cccc(C(F)(F)F)c2)C3CCC1 (stereo unspecified) | 28µM* | ? | / | 7.9µM* | / | -24%
COc1cccc(NC(=S)NNC(=O)c2c([N+](=O)[O-])c(C)nn2C)c1 | 0% | -11% | / | -2%[59 µM] | -1% | 17%
Cc1ccc(C(=O)Nc2c(C)cc(-c3ccccc3)oc2=O)cc1 | -14% | -14% | 6 | 2% | 6% | 20%
SMILES | BAZ2B inh | JMJD2A Tudor inh | PI5P4Ka inh | G9a block | L3MBTL1 block | HP1b chromo inh
Cc1cc(C)c2cc3c(N)c(C(=O)Nc4c(C)[nH]c(=O)[nH]c4=O)sc3nc2c1 | 50µM* | ? | -23 | -15% | 11% | 89%
Cc1ccc(S(=O)(=O)N/N=C2/CCCCC2C2CCCCC2)cc1[N+](=O)[O-] (stereo unspecified) | -2% | 28µM* | -11 | ? | -5% | ?
Fc1ccc(N2CCN(c3ncnc4onc(-c5ccc(Cl)cc5)c34)CC2)cc1 | -17% | -18% | / | 4%[59 µM] | / | 33%
CCn1c(=O)n(-c2ccc3c(c2)OCO3)c2nc(-c3ccc(C(C)C)cc3)nc(C(N)=O)c21 | -6% | -7% | / | 1%[59 µM] | / | 23%
C/C(=N\NC(N)=O)C1(C)CCCCC1 | 9% | -2% | / | 14% | / | 23%
O=C(NCCO)c1c(O)c2cccc3c2n(c1=O)CC3 | -35% | 56µM* | 12 | ? | / | 17%
COc1cccc(C(=O)N(Cc2sccc2C)C2CCS(=O)(=O)C2)c1 (stereo unspecified) | -2% | -15% | / | 9%[59 µM] | / | 12%
CCn1c(SCC(=O)c2ccc(CNC(C)=O)o2)nnc1-c1cccs1 | -29% | ? | / | 18µM* | -14% | 22%
O=C(O)c1cccn2c(=O)c3ccccc3nc12 | ? | 79µM* | 2 | ? | 3% | 6%
CCOC(=O)c1[nH]c2ccccc2c1NC(=O)Nc1ccc(OC)cc1 | 12% | -4% | -5 | 50µM* | 4% | 18%
CC(C)(C)C1CCc2c(sc(NC(=O)c3ccc(Cl)cc3)c2C(=O)NCc2ccco2)C1 (stereo unspecified) | 4% | -7% | / | 0%[59 µM] | / | 55%
CCN(CC)c1ccc(NC(=O)c2ccccc2F)cc1S(=O)(=O)Nc1ccccc1OC | -14% | ? | -24 | 6.3µM* | -7% | ?
COc1ccc(/C=N/Nc2nc3ccccc3[nH]2)c(OC)c1OC | ? | ? | 0 | / | ? | 0%
CC12CCC=CC1C(c1cccc([N+](=O)[O-])c1)N(Cc1ccccc1)C2=O (stereo unspecified) | / | ? | / | / | / | -7%
Cn1cc(-c2cc3n(n2)CCC(=O)N3CCCC(=O)NCc2ccccc2Cl)c2ccccc21 | -3% | -24% | / | 7%[59 µM] | / | 25%[57 µM]
COc1ccc(N/N=C(/C(C)=O)N2CCCc3ccccc32)cc1 | ? | 35µM* | 2 | / | -18% | ?
COC(=O)CN1C(=O)Nc2ccc(Br)cc2C1c1ccccc1Cl (stereo unspecified) | 4% | -17% | -5 | 71µM* | / | 18%
CCCCN(C(=O)c1cc2c(s1)CCC2)c1c(N)n(CC(C)C)c(=O)[nH]c1=O | ? | -35% | ? | 2%[12.7 µM] | -9% | -6%
CC(C)(C)C(=O)NNc1nc(-c2ccccc2)c2cc(Br)ccc2n1 | -27% | -13% | 1 | 12%[59 µM] | -10% | 7%
Cc1ccc(NC(=O)CSc2nc3ccc(NC(=O)c4ccco4)cc3s2)cc1 | 79µM* | -35% | / | ? | / | 13%
Cc1ccc2c(c1)CCCN2CC(=O)Nc1cc(S(=O)(=O)N2CCCC2)ccc1Cl | ? | ? | 1 | ? | -28% | 0%
COC(=O)c1c(-c2cccs2)csc1NC(=O)c1ccc(C(C)C)cc1 | -1% | 0% | / | 2.8µM* | / | -12%

Source: PubChem (National Center for Advancing Translational Sciences (NCATS))
